Laboratory results: PubChem BioAssay AID651768 (National Center for Advancing Translational Sciences (NCATS), 2012)
Out of some 360,000 compounds screened, about 1,700 (0.47%) were called active. Another 2% or so got no clear call; they are omitted. The sample holds actives, similar compounds and a random draw of the others, so the mix is not that of the screen. The call rests on the fitted dose curve; in most records, active means well fitted inhibition curve with a large enough effect; inconclusive means small, poorly fitted or top-dose-only effect; inactive means no such curve, though single readings can be large or run the other way.

molecular target: Bifunctional 3'-5' exonuclease/ATP-dependent helicase WRN (Homo sapiens) (UniProt Q14191); experiment: qHTS for Inhibitors of WRN Helicase; details: WRN helicase unwinding, fluorescent forked duplex, kinetic; series mostly up to 114 µM; activity change, negative = inhibition: at the top concentration; further: nearly all actives have a fitted effect of over 55% in size
Sequence (Q14191 whole entry, looked up): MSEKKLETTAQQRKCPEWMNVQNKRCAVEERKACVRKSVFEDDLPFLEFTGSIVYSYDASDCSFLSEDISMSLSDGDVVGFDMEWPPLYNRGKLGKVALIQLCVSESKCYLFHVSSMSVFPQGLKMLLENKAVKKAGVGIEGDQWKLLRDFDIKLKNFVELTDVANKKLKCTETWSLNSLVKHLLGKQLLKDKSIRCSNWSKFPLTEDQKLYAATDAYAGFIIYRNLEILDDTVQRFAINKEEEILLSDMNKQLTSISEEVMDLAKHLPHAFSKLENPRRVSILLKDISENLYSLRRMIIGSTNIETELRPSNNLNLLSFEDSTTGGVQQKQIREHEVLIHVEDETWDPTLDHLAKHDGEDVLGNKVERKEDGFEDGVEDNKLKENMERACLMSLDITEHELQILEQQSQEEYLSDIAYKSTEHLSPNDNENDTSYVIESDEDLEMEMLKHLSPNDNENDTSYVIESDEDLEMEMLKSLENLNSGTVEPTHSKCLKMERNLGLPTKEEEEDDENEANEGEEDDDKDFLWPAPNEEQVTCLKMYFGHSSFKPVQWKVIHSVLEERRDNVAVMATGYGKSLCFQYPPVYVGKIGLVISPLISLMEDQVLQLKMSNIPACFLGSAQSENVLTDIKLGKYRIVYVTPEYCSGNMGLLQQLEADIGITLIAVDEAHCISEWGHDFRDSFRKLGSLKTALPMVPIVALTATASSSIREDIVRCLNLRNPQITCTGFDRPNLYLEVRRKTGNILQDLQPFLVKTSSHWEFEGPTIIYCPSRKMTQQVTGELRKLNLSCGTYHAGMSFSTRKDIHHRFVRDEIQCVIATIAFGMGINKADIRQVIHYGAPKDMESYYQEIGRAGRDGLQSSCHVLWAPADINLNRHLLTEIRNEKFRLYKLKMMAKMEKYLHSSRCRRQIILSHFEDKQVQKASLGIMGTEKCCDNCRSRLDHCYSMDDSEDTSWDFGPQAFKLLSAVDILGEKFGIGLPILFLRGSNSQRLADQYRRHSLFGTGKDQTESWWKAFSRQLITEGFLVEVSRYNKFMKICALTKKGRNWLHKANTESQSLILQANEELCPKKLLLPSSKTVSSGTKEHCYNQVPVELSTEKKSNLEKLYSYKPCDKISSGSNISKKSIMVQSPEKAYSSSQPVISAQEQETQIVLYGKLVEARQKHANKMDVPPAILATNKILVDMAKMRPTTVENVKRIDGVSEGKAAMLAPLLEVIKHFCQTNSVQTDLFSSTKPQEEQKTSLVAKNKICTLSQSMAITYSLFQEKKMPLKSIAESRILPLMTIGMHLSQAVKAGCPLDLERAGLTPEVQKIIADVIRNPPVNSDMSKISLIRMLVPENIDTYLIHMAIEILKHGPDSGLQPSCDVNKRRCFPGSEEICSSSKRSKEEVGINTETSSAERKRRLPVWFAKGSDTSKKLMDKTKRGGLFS
Summary of the method: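 Primary qHTS, 1536-well format. 20 nM WRN + compound, 15 min RT; start with 100 nM forked fluorophore/quencher duplex, 2 mM ATP (final); kinetic read ex 525/em 598 nm.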
On the % scale 0 is the no-effect control and ±100 the full control effect; potency means the concentration at half of the fitted maximal effect.

Structure (SMILES) | activity change, negative = inhibition | Potency
COCCNC(=O)Nc1ccc2nc(-c3ccco3)c(-c3ccco3)nc2c1 | – | 14.1 µM (active)
CC(=O)N(C1=C(Cl)C(=O)c2ccccc2C1=O)c1ccc(C(=O)O)cc1 | – | 35.5 µM (active)
COc1ccc(OC)c(NC(=O)C2(C)CCN2C(=O)Cc2ccccc2)c1 (configuration not stated) | -1.59% (inactive) | –
COc1ccc(S(=O)(=O)N2CCN(CC(=O)N3c4ccccc4CC3C)CC2)cc1OC (configuration not stated) | -4.62% (inactive) | –
O=C(Nc1ccc(OC(F)(F)F)cc1)c1ccc2c(c1)no[n+]2[O-] | -31.1% (inactive) | –
Cc1nnc(-c2ccc(Oc3ccc(C)c(C)c3)c([N+](=O)[O-])c2)o1 | 6.78% (inactive) | –
COc1ccc(S(=O)(=O)N2CCC(C(=O)OCC(=O)c3ccccc3)CC2)cc1[N+](=O)[O-] | 5.06% (inactive) | –
O=C(N/N=C/c1ccco1)c1ccc(NC(=O)C2CC2)cc1 | -6.2% (inactive) | –
CCC1OC(C2CC2)CC2=C1C(=O)OC(C)(C)O2 (configuration not stated) | 1.03% (inactive) | –
CN(C)c1ccc(C(CNC(=O)c2ccc(F)cc2)c2c[nH]c3ccccc23)cc1 (configuration not stated) | -9.89% (inactive) | –
COc1ccc2[nH]c3c(C)c4cc[n+](C)cc4c(C)c3c2c1 | – | 22.4 µM (active)
Cc1ccccc1-n1nc(C)c2c1N=C1C(Cl)=CC(Cl)=CN1C2c1ccc(C(=O)O)cc1 (configuration not stated) | -9.87% (inactive) | –
CCOC(=O)c1sc2nc(CSCC(=O)OCc3ccc(C(=O)OC)o3)[nH]c(=O)c2c1C | -1.35% (inactive) | –
COc1cc(/C=C2/SC(=S)N(Cc3ccccc3)C2=O)cc(OC)c1O | – | 10 µM (active)
O=c1[nH]c2ccccc2n2c(-c3ccccc3)nnc12 | – | 20 µM (active)
CO/N=C/c1ccc(N2CCN(C(=O)c3cccc(Cl)c3)CC2)c([N+](=O)[O-])c1 | -2.66% (inactive) | –
COc1ccc(/C=C2/C(=O)N(c3ccccc3)N=C2C)c(OC)c1 | -30.6% [at 11.6 µM] (inactive) | –
C=C1C(=O)OC2C1CCC(C)=CCCC1(C)OC21 (configuration not stated) | -21.4% (inactive) | –
Cc1ccnc(SC2CC(=O)N(c3ccccc3)C2=O)n1 (configuration not stated) | -4.59% (inactive) | –
COC(=O)[C@@]12C[C@@H](CC(=O)NCCCCc3ccccc3)C(=O)N(CCc3ccc(OC)c(OC)c3)C1=CCC(C)(C)C2 | -4.17% (inactive) | –
Cc1sc2nc(CSCC(=O)Nc3c(Cl)cccc3Cl)[nH]c(=O)c2c1C | -17.4% [at 57.1 µM] (inactive) | –
O=S(=O)(NC1CC1)c1ccc(F)c(F)c1 | 6.22% (inactive) | –
